What was measured:
Experiment in all cases: PBM binding z-score (relative to random genomic background probes); higher = stronger binding; sequences stand for … in GC…GCGATTGACAGCGTAGAATGAAGG
[1] = test system: FXR:RXRa (NR concentration 270 nM, RXRa partner concentration 90 nM)
Outline: (§1)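 Ligand-free nuclear receptor dimers were applied to custom Agilent 4×180K protein-binding microarrays whose double-stranded probes carried direct-repeat seeds, single-nucleotide variants, half-site ablations and random human genomic background sequences in 34-nt variable regions. Incubation lasted 1 h. Binding z-scores were computed against the random background probes from regression-normalized fluorescence.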

[2] = test system: LXRa:RXRa (NR concentration 270 nM, RXRa partner concentration 90 nM)
Outline: as §1

[3] = test system: LXRa homodimer (NR concentration 270 nM)
Outline: as §1

[4] = test system: LXRb:RXRa (NR concentration 270 nM, RXRa partner concentration 90 nM)
Outline: as §1

[5] = test system: LXRb homodimer (NR concentration 270 nM)
Outline: as §1

[6] = test system: PPARa:RXRa (NR concentration 270 nM, RXRa partner concentration 90 nM)
Outline: as §1

[7] = test system: PPARg:RXRa (NR concentration 180 nM, RXRa partner concentration 90 nM)
Outline: as §1

[8] = test system: PPARg:RXRa 270nM:90nM, anti-RXR (NR concentration 270 nM, RXRa partner concentration 90 nM)
Outline: as §1

[9] = test system: PPARg:RXRa 30nM:10nM, anti-RXR (NR concentration 30 nM, RXRa partner concentration 10 nM)
Outline: as §1

[10] = test system: PPARg:RXRa 90nM:30nM, anti-RXR (NR concentration 90 nM, RXRa partner concentration 30 nM)
Outline: as §1

Row | Sequence | PBM binding z-score [1] | PBM binding z-score [2] | PBM binding z-score [3] | PBM binding z-score [4] | PBM binding z-score [5] | PBM binding z-score [6] | PBM binding z-score [7] | PBM binding z-score [8] | PBM binding z-score [9] | PBM binding z-score [10]
1 | TTACCAAGGTGAAGGACGTTGATCCCTCTGTAGA | 0.74 | 0.584 | -0.361 | 0.414 | -0.656 | 1.21 | 0.633 | 1.19 | 0.789 | 1.17
2 | TGACTGAGGTTATAAGATCAGGGAACGTTGCAAA | 1.3 | 1.14 | -0.497 | 1.08 | -0.238 | 2.27 | 0.706 | 0.976 | 0.531 | 0.783
3 | ACTTACGGGTCAACGAGGTTAGAGCACGCGTATA | 6.72 | 4.76 | 0.422 | 3.9 | 0.261 | 5.57 | 5.52 | 5.72 | 2.15 | 4.13
4 | TCATATAGTTAAACAGGTGAAAGTCCGTAAGTTA | 1.06 | 1.1 | 0.478 | 1.1 | 0.356 | 1.7 | 1.25 | 2.68 | 4.38 | 3.42
5 | CCTGACAGGTGAGAAGGTAACTCAGCCTCGATTA | -0.00915 | 0.102 | -0.219 | -0.0265 | -0.779 | 0.763 | 0.404 | 0.701 | -0.205 | 0.257
6 | ACTAGCAGGCCAAGTTTAGGTCACTCAAACAAAG | 0.818 | 0.384 | 0.281 | 0.929 | -0.282 | 1.6 | 0.288 | 0.528 | -0.151 | 0.000314
7 | CAAACTAGGTCACGAAAGGACAAAGTCGAATGAC | 5.05 | 6.1 | 1.25 | 4.08 | 0.368 | 5.41 | 9.21 | 7.34 | 5.83 | 7.48
8 | TCTGCTAGGTCAACTATGGTCAGCTAATCTGCTA | 4.09 | 3.35 | 0.302 | 2.35 | 0.258 | 3.65 | 2.72 | 3.29 | 2.15 | 2.81
9 | TCTGCGAGGTCAACGATGGTCAGCTAATCTGCTA | 6.96 | 5.84 | 1.07 | 4.75 | 1.01 | 5.65 | 5.8 | 6.12 | 3.37 | 4.91
10 | CCTACTGGACCAAAGGTCATTGATTCCAATGCTC | 4.9 | 5.68 | 5.86 | 5.23 | 2.31 | 6.24 | 10.5 | 9.96 | 10.5 | 10.8
11 | TCTTGTAGATCAACAGGAGGTTAAGGAAGATCGA | 0.186 | 0.637 | -0.0408 | 0.484 | -0.341 | 1.24 | 0.0349 | 1.22 | 2.48 | 1.68
12 | CCGACTGGGGCAAGATTACCATAACGCACAGCCA | -0.454 | -0.432 | -0.473 | -0.425 | -1.17 | -0.0466 | 1.17 | 0.422 | -0.715 | -0.513
13 | CCTTACGGGTCACTCCAGGTTATAGGATCGGAGT | 4.94 | 7.84 | 1.93 | 5.04 | -0.0329 | 4.39 | 3.38 | 3.76 | 1.12 | 2.6
14 | ATCTCTAGGTAAAAGTTCAGTGGATCCCGAGGAT | 1.06 | 1.66 | 1.37 | 1.03 | 1.11 | 4.09 | 7.94 | 7.5 | 7.58 | 8.5
15 | CCTACTCGGCCATTCAGAGGTCATTGATCATATG | 3.34 | 4.79 | 7.45 | 4.25 | 1.6 | 3.7 | 1.05 | 1.96 | 0.587 | 1.31
16 | CCGACTGGGGCATAGGTTACCATACTCAGTACGA | -0.122 | -0.0807 | -0.232 | 0.581 | -1.1 | 3.58 | 8.18 | 7.34 | 6.9 | 7.37
17 | CGAACTAGCTCAGAACAGGACAGTGAAGGATGAT | -0.682 | -0.642 | -0.0403 | -0.877 | -0.565 | -0.547 | 0.544 | -0.694 | -0.189 | -0.609
18 | AGTCAAAGCTCATCTAGGTAACGTAAGATATGCT | -0.387 | -0.578 | -0.275 | -0.318 | -0.689 | 0.0609 | 0.604 | 0.302 | -0.0105 | 0.0855
19 | ACAGACACGTGAGTGAAGGTAACTCAGCTGGACG | -0.234 | -0.154 | -0.292 | -0.456 | -0.355 | -0.342 | 0.663 | -0.357 | -0.193 | -0.63

Row | Sequence | PBM binding z-score [1] | PBM binding z-score [2] | PBM binding z-score [3] | PBM binding z-score [4] | PBM binding z-score [5] | PBM binding z-score [6] | PBM binding z-score [7] | PBM binding z-score [8] | PBM binding z-score [9] | PBM binding z-score [10]
20 | TGAATGCGGTTAAAGATCAGGGAACGTGGCGTCG | -0.28 | -0.16 | -0.66 | -0.519 | -0.199 | 1.25 | 1.64 | 3.54 | 1.66 | 2.98
21 | CCTAGCATGCCAATCTGGGTCACTCAAGGCTTGA | 0.636 | 1.12 | -0.371 | 0.998 | -0.652 | 3.3 | 2.23 | 2.25 | -0.035 | 1.26
22 | CCTACTGGCCCACGAAAGGTCATTGATTCAGTGA | 3.58 | 4.35 | 5.66 | 4.39 | 0.684 | 4.2 | 0.749 | 2.36 | 0.593 | 1.47
23 | TCATATAGATAAATGCTAGGTGAAAGTCCGATCT | 0.784 | 0.813 | 0.103 | 0.591 | -0.152 | 0.912 | 0.876 | 2.09 | 3.93 | 3.03
24 | TGTTAAAGTTCAAAGGTAACGTAAGTATCCACAC | 6.98 | 6.1 | 5.38 | 4.53 | 2.3 | 5.47 | 7.2 | 6.84 | 4.03 | 6.36
25 | TAGCCTAGGTCATTGGGTCAGTATAGTACGCATC | 4.85 | 4.31 | 1.59 | 3.21 | 0.907 | 4.58 | 5.28 | 5.07 | 1.89 | 3.99
26 | TCTTGTTGGTCAAAGGTCACACACTCGAAATGCG | 5.68 | 5.8 | 4.46 | 5.63 | 2.85 | 6.46 | 10.7 | 9.31 | 9.15 | 10
27 | AGAATGAGGTTATTAGGATCAGGGAATTGCGGTC | 2.04 | 1.69 | 0.286 | 1.38 | 0.314 | 2.79 | 2.39 | 2.69 | 0.762 | 1.59
28 | CTTAGCAGGCCAATCTGGGTCACTCAAGGCTTGA | 0.29 | 1.18 | -0.362 | 0.386 | -0.93 | 3.08 | 2.4 | 2.51 | -0.0201 | 1.43
29 | TTACCAAGGTGAAAGGTCGATGATGCACGCCTTG | 3.03 | 2.42 | -0.187 | 2.14 | -0.613 | 4.95 | 8.4 | 7.54 | 6.44 | 7.87
30 | ATCGAAAGGTCGTTAGGTGAGTATACAGAAAGGC | 3.98 | 3.54 | 0.592 | 3.08 | 1.11 | 4.25 | 2.59 | 3.29 | 1.33 | 2.27
31 | CCGACTGGGGCAGAAAAGTTACCATACCATCCGG | -0.281 | -0.694 | -0.371 | -0.55 | -1.1 | -0.413 | 0.56 | -0.294 | -0.571 | -0.517
32 | TCTTGTAGTTCAGCAGGTTAAGAAAGCTGGCCAA | 0.786 | 1.15 | 0.28 | 0.805 | 0.146 | 1.5 | -0.802 | 1.61 | 2.42 | 1.86
33 | TAGCCTAGGTCATTCTGGGGCCAGTATAGAAAGC | 4.29 | 3.66 | 0.795 | 2.94 | 1.34 | 3.37 | 1.98 | 2.19 | 0.292 | 1.44
34 | CCGACTGGGTCAGAAAGGTTACCATACCATCCGG | 1.8 | 1.62 | -0.0382 | 1.61 | -0.767 | 3.21 | 3.13 | 3.2 | 0.873 | 2.2
35 | GGAACGAGGGCATTCGAGTTAATAGCATGGCGAT | 1.38 | 1.05 | -0.476 | 0.179 | -0.759 | 1.58 | 1.18 | 0.939 | 0.26 | 1.09
36 | CAAACTAGGTCACCGGAAGGTCGAAGTCCGCATG | 4.63 | 4.34 | 1.21 | 3.06 | 0.673 | 5.6 | 9.2 | 7.5 | 5.41 | 7.33
37 | ACTAGTTGGTCAGTTGAGGTCACACACAATTCGG | 3.26 | 3.93 | 3.56 | 3.58 | 0.939 | 4.12 | 2.13 | 2.59 | 0.914 | 1.69
38 | ATATGTCGGTTAGCTGGGGTCATTCAGACTAGGC | 3.68 | 4.3 | 2.96 | 4.36 | 1.24 | 4.39 | 1.86 | 2.65 | 0.599 | 1.75

From the supplement of paper PMC6555819
